# Test results taken from PubChem BioAssay (NCATS).
# A number with no mark means an inactive call. Calls come from the whole dose curve; as a rule, active = well fitted curve in the direction sought with a large enough effect; inconclusive = small, poorly fitted or top-dose-only effect, or another doubt; inactive = no such curve, though single readings can be large; an effect the other way counts as inactive or inconclusive. Results filed as inconclusive are left out.
# Biological target: Ferritin light chain (Equus caballus) (UniProt P02791)
# Sequence (P02791 2-175 limits assumed): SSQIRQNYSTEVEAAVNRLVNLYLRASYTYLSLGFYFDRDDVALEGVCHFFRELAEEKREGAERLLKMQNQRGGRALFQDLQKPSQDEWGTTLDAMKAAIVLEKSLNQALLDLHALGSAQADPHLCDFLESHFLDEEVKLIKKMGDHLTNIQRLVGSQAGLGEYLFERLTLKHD
# Assay: qHTS Validation Assay for Identification of Novel General Anesthetics (AID 2323); note: % is set by controls: 0 for no effect and ±100 for the full control effect
# Conditions: horse apoferritin, anesthetic-site fluorescent probe displacement; series mostly up to 76.9 µM; activity change, negative = inhibition: at the top concentration
# Method in brief: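 Apoferritin from horse spleen (10 uM) was mixed with 1-aminoanthracene at 50% saturation in PBS, then compounds were added. After 10 min at room temperature, fluorescence was read (ex 380 nm, em 535 nm) and normalized to free-probe and complex controls.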
row,Compound,"activity change, negative = inhibition [%]"
1,COc1ccc2c(c1)CCC1C2CC[C@@]2(C)C1CC[C@@H]2NCCCCCCN1C(=O)C=CC1=O (some centres undefined),-4.31
2,O=[N+]([O-])c1cccc2c(Br)[nH]nc12,-8.36
3,NCCC1CCCC(CCN)N1 (centres undefined),-0.48
4,OC[C@H]1NC[C@@H](O)[C@@H]1O,1.9
5,O=C(O)[C@H]1NCCC[C@H]1C(=O)O,-0.202
6,CC(C)NCC(O)COc1ccc(CC(N)=O)cc1 (centres undefined),2.18
7,CCN(CC)CCOC(=O)c1cc(Cl)c(N)cc1OC,3.4
8,CC(C)C[C@H](NC(=O)C1OC1C(=O)O)C(=O)NCCCCN=C(N)N (some centres undefined),-7.58
9,OCC1NCC(O)C(O)C1O (centres undefined),3.6
10,C#CCn1c(=O)c2c(ncn2C)n(C)c1=O,-3.77
11,O=C(O)C1=CCCNC1,0.88
12,N=C(N)c1ccc(N)cc1,-6.85
13,C[C@@]1(C2CCCC2)Cc2cc(OCC(=O)O)c(Cl)c(Cl)c2C1=O,-3.85
14,O=C(O)C1=CCNCC1,-0.631
15,CC(=O)C(C)=O,-6.9
16,CNc1cc(NS(=O)(=O)c2ccc(N)cc2)nc(NC)n1,-3.11
17,NC1(C(=O)O)CCCCC1,-2.33

row,Compound,"activity change, negative = inhibition [%]"
1,CO/N=C(\C(=O)N[C@@H]1C(=O)N2C(C(=O)O)=C(CSc3nc(=O)c(O)nn3C)CSC12)c1csc(N)n1 (some centres undefined),-4.65
2,NCCS(=O)O,0.184
3,N[C@@H](Cc1ccc(O)c(I)c1)C(=O)O,-0.139
4,O=C(O)CCC(=O)N1CCCC1C(=O)O (centres undefined),-6.16
5,NCC(O)(CS(=O)(=O)O)c1ccc(Cl)cc1 (centres undefined),-4.49
6,CC(C)(C)NCC(O)COc1cccc2[nH]c(=O)[nH]c12 (centres undefined),-0.835
7,NC1CONC1=O (centres undefined),-2.58
8,O=C(O)c1cccnc1C(=O)O,-3.95
9,COc1ccc(-c2ccc(N)[n+](CCCC(=O)O)n2)cc1,6.89
10,CC(N)=NCCCC[C@@H](N)C(=O)O,3.6
11,C=C(C)C1CC=C(C(=O)O)CC1 (centres undefined),6.23
12,CN[C@H](CC(=O)O)C(=O)O,3.32
13,C[C@@H](NCCc1ccc(O)cc1)[C@@H](O)c1ccc(O)cc1,-1.46
14,CNc1ncnc2c1ncn2[C@H]1C[C@H](OP(=O)(O)O)[C@@H](COP(=O)(O)O)O1,-3.01
15,COc1cc(CC(=O)O)ccc1O,-12.1
16,NC1(C(=O)O)CCc2cc(C(=O)O)ccc21 (centres undefined),14.2

# Biological target: ATP-dependent DNA helicase Q1 (Homo sapiens) (UniProt P46063)
# Sequence (P46063 whole entry, looked up): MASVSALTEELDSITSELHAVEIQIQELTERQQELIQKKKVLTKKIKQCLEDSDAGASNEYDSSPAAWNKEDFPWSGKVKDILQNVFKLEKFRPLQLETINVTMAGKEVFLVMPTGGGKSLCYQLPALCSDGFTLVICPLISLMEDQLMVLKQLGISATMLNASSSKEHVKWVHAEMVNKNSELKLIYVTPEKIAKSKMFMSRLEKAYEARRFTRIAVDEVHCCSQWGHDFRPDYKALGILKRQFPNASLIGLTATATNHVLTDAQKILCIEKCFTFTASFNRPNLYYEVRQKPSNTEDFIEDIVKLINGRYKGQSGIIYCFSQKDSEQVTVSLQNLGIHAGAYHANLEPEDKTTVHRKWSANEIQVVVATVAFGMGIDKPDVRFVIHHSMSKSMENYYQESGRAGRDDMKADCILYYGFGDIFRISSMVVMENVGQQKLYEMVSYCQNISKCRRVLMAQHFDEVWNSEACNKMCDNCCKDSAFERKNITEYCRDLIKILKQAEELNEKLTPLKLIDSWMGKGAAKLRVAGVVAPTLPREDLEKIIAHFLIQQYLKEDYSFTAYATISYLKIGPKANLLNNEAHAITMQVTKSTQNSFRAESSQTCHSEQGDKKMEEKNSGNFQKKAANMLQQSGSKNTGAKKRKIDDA
# Assay: qHTS Validation Assay for Inhibitors of RecQ-Like Dna Helicase 1 (RECQ1) (AID 2353);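 note: plate controls were DMSO vehicle for no effect and enzyme-free control for full effect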
# Conditions: recombinant RECQ1 helicase DNA unwinding assay; series mostly up to 25.6 µM; activity change, negative = inhibition: at the top concentration
# Method in brief: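 RECQ1T1 50 nM; forked duplex (20 bp + 30-nt ss tails) 200 nM, ATP 2 mM final; pH 8.0, 2 mM MgCl2, 2.5 ug/ml poly(dI-dC); 15 min compound preincubation; discontinuous kinetic read over 2 h at RT.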
row,Compound,"activity change, negative = inhibition [%]"
1,NC/C=C\C(=O)O,-0.904
2,COc1ccc2c(c1)CCC1C2CC[C@@]2(C)C1CC[C@@H]2NCCCCCCN1C(=O)C=CC1=O (some centres undefined),-3.16
3,O=[N+]([O-])c1cccc2c(Br)[nH]nc12,0.644
4,CSC(=N)N,3.35
5,NCCC1CCCC(CCN)N1 (centres undefined),5.61
6,OC[C@H]1NC[C@@H](O)[C@@H]1O,-1.85
7,O=C(O)[C@H]1NCCC[C@H]1C(=O)O,-3.3
8,CC(C)NCC(O)COc1ccc(CC(N)=O)cc1 (centres undefined),-2.33
9,CCN(CC)CCOC(=O)c1cc(Cl)c(N)cc1OC,4.39
10,CC(C)C[C@H](NC(=O)C1OC1C(=O)O)C(=O)NCCCCN=C(N)N (some centres undefined),-8.7
11,OCC1NCC(O)C(O)C1O (centres undefined),3.07
12,C#CCn1c(=O)c2c(ncn2C)n(C)c1=O,-1.02
13,O=C(O)C1=CCCNC1,-4.07
14,N=C(N)c1ccc(N)cc1,-3.44
15,C[C@@]1(C2CCCC2)Cc2cc(OCC(=O)O)c(Cl)c(Cl)c2C1=O,3.97
16,O=C(O)C1=CCNCC1,1.41
17,CC[N+](CC)(CC)CC(=O)Nc1c(C)cccc1C,1.79
18,CC(=O)C(C)=O,-0.0191

row,Compound,"activity change, negative = inhibition [%]"
1,CNc1cc(NS(=O)(=O)c2ccc(N)cc2)nc(NC)n1,0.894
2,NC1(C(=O)O)CCCCC1,5.29
3,NCCS(=O)O,-0.178
4,N[C@@H](Cc1ccc(O)c(I)c1)C(=O)O,-1.35
5,O=C(O)CCC(=O)N1CCCC1C(=O)O (centres undefined),-6.1
6,NCC(O)(CS(=O)(=O)O)c1ccc(Cl)cc1 (centres undefined),-7.78
7,CC(C)(C)NCC(O)COc1cccc2[nH]c(=O)[nH]c12 (centres undefined),3.44
8,NC1CONC1=O (centres undefined),2.17
9,O=C(O)c1cccnc1C(=O)O,0.0752
10,CCCCCCCCCCCCCCCCCCOC[C@H](COP(=O)([O-])OCC[N+](C)(C)C)OC,-5.02
11,COc1ccc(-c2ccc(N)[n+](CCCC(=O)O)n2)cc1,3.77
12,CC(N)=NCCCC[C@@H](N)C(=O)O,-0.0585
13,C=C(C)C1CC=C(C(=O)O)CC1 (centres undefined),0.19
14,CN[C@H](CC(=O)O)C(=O)O,-0.936
15,C[C@@H](NCCc1ccc(O)cc1)[C@@H](O)c1ccc(O)cc1,-2.62
16,CNc1ncnc2c1ncn2[C@H]1C[C@H](OP(=O)(O)O)[C@@H](COP(=O)(O)O)O1,4.09
17,COc1cc(CC(=O)O)ccc1O,-6.56
18,NC1(C(=O)O)CCc2cc(C(=O)O)ccc21 (centres undefined),6.01
